# Test results from PubChem BioAssay.
# Experiments:
# [1] = system: Human papillomavirus type 1a protein E7 (residues 44-93); experiment: small molecules binding HPV E7 44-93 – biochemical, small-molecule microarray, residues 44-93, 635 nm fluorescence, primary screen (AID 1108); conditions: fluorescence 635 nm, higher = more signal;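 note: E7 fragment applied at 1 µg/mL in TBST for 1 h at 4 C; score combines spot fluorescence with its signal to noise ratio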
# [2] = hepatitis C replication reporter changes, two-sided – Huh7 cells, luciferase reporter, HCV replication inhibitor project, primary screen (AID 1109); conditions: Huh7 HCV replicon luciferase reporter, 48 h; higher = more signal;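 note: huh7 hepatoma cells harbouring a luciferase neomycin HCV replicon reporter; luciferase luminescence as measure of HCV replicon replication; test concentration not given here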
# [3] = target: Left-right determination factor 2 (Homo sapiens) (UniProt O00292); experiment: small molecules binding LEFTY2 protein – biochemical, small-molecule microarray, 635 nm fluorescence scan, primary screen (AID 1110); conditions: higher = more signal
# [4] = target: Calmodulin-1 (Homo sapiens) (UniProt P0DP23); experiment: small molecules binding calmodulin-1 with EGTA – biochemical, small-molecule microarray, Cy5-labelled CALM1, profiling panel (AID 1111); conditions: Cy5-CALM1 binding fluorescence, higher = more signal;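 note: labelled calmodulin applied in Tris saline Tween buffer holding calcium plus EGTA and DTT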
# [5] = target: Calmodulin-1 (Homo sapiens) (UniProt P0DP23); experiment: small molecules binding Ca-loaded calmodulin-1 – biochemical, small-molecule microarray, Cy5-labelled CALM1, plus calcium, artefact control for SMM control-protein annotation, profiling panel (AID 1112); conditions: Cy5-CALM1 binding fluorescence, higher = more signal;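 note: score merges spot fluorescence with signal to noise from triplicate slides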
# [6] = probe aWnt5a binding to arrayed compounds – biochemical, biotinylated probe, 635/667 nm fluorescence, primary screen (AID 1113); conditions: small-molecule microarray, higher = more signal;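 note: score merges 667 nm fluorescence intensity with signal-to-noise per printed feature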
# [7] = probe aShh binding to arrayed compounds – biochemical, biotinylated probe, 635/667 nm fluorescence, primary screen (AID 1114); conditions: small-molecule microarray, higher = more signal;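 note: probe is biotin-labelled aShh protein from a stem cell growth factor screen; measures binding of labelled protein to compounds printed on the slide; score merges feature fluorescence at 667 nm with signal-to-noise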
# [8] = probe aNog binding to arrayed compounds – biochemical, biotinylated probe, 635/667 nm fluorescence, primary screen (AID 1115); conditions: small-molecule microarray, higher = more signal;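 note: probe is biotinylated aNog protein used at 0.15 µg/mL for 1 h at 4 C; z-score combines 667 nm fluorescence of each spot with its signal to noise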
# [9] = target: Torsin-1A-interacting protein 1 (Homo sapiens) (UniProt Q5JTV8); experiment: compound microarray binding of lysate hLAP1 – cell lysate, small-molecule microarray, COS7 lysate, 635/667 nm fluorescence, primary screen (AID 1116); conditions: 635 nm fluorescence, higher = more signal
# [10] = target: Alpha-bungarotoxin (Bungarus multicinctus) (UniProt P60615); experiment: compounds binding labelled alpha-BTX control protein – biochemical, small-molecule microarray, Alexa647 label, 635/667 nm fluorescence, artefact control for SMM control protein annotation, profiling panel (AID 1117); conditions: alpha-BTX-A647 binding fluorescence, higher = more signal
# Alpha-bungarotoxin (Bungarus multicinctus), sequence (P60615 whole entry, looked up): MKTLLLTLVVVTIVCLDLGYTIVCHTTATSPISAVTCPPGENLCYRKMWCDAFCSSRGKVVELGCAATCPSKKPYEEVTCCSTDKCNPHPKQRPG
# Left-right determination factor 2 (Homo sapiens), sequence (O00292 whole entry, looked up): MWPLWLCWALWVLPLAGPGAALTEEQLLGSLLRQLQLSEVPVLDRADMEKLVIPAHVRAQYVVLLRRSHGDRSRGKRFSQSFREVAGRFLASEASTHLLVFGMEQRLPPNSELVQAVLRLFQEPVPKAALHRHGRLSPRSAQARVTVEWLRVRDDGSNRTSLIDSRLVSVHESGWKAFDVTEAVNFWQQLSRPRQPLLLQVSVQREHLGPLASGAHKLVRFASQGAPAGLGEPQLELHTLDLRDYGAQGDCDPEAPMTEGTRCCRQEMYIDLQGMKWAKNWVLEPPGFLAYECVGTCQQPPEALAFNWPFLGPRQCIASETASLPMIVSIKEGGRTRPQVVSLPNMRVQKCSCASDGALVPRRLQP
# Torsin-1A-interacting protein 1 (Homo sapiens), sequence (Q5JTV8 whole entry, looked up): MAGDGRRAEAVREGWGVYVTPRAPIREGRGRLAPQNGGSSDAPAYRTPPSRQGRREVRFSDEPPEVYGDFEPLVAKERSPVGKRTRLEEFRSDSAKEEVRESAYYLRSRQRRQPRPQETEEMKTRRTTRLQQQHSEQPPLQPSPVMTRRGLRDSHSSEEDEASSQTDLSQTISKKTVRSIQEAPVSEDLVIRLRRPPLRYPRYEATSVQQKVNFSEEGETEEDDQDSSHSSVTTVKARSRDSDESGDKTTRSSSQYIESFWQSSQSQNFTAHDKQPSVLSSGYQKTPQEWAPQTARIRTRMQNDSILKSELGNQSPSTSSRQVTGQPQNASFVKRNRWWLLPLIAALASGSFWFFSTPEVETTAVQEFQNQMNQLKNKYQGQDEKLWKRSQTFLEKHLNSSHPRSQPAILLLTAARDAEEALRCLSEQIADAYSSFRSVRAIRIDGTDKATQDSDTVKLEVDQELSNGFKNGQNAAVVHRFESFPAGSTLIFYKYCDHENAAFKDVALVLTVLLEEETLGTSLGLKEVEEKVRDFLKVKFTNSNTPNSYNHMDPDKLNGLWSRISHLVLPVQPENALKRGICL
SMILES,composite z-score [1],z-score [2],composite z-score [3],composite z-score [4],composite z-score [5],composite z-score [6],composite z-score [7],composite z-score [8],composite z-score [9],composite z-score [10]
CN1C(=O)C2C=CC(C(O)Cc3ccccc3)N(N(c3ccccc3)c3ccccc3)C2C1=O (stereo not given),0.501,-0.251,-0.268,-0.0282,0.372,0.0438,0.0469,1.14,0.368,0.678
COC(=O)[C@@]1(Cc2ccc(OC)cc2)[C@H]2c3cc(C(=O)N(C)C)n(CCc4c[nH]c5ccc(O)cc45)c3C[C@H]2CN1C(=O)c1ccccc1,1.06,-0.0903,-0.217,1.83,1.25,-0.0196,0.488,2.27,1.3,1.28
CN1C(=O)[C@@]2(CCS(=O)(=O)c3ccccc3)N=C(c3ccc(OCCCO)cc3)O[C@H]2c2ccccc21,1.48,-1.55,-0.0486,2.46,-0.865,-0.176,-0.367,-0.321,1.72,1.32
CC(C)(C)OC(=O)CC[C@]1(C(=O)N2CCOCC2)N=C(c2ccc(OCCCO)cc2)O[C@H]1c1ccccc1,0.79,-0.304,-0.356,0.0137,-0.031,-0.0459,-0.27,-0.375,1.07,0.109
COC(=O)Cn1c(C(=O)N2CCCC2)cc2c1C[C@H]1CN(C(=O)c3ccccc3)[C@@](Cc3ccc(F)cc3)(C(=O)OC)[C@@H]21,-0.137,-1.32,-0.0715,1.15,0.153,-0.0405,-0.0738,-0.298,0.943,-0.155
CN(C)CCCCNC(=O)[C@H]1C[C@H]2C(=O)N[C@@H](CCCCN(C)C)C(=O)N2[C@H]1c1cccc(OCCO)c1,1.41,0.057,1.17,0.477,-0.167,-0.036,-0.203,0.0721,0.752,0.701
COCCCNC(=O)[C@@H]1c2ccccc2C(=O)N(Cc2ccccc2C(F)(F)F)[C@H]1c1ccc(CO)cc1,0.367,-0.469,-0.431,-0.119,0.423,-0.152,-0.266,0.265,0.612,-0.295
COc1ccccc1CN1C(=O)c2ccccc2[C@](Cc2ccccc2I)(C(=O)NC(C)C)[C@@H]1c1ccc(CO)cc1,1.46,-2.22,0.242,0.704,0.0649,-0.0455,0.131,-0.402,0.855,1.41
COc1ccccc1CN1C(=O)c2ccccc2[C@@H](C(=O)NC(C)C)[C@@H]1c1ccc(CO)cc1,0.636,-0.861,0.4,0.301,-0.508,0.236,0.14,-0.637,0.902,1.06
CC(=O)n1cc(C(O)C2C=CC3C(=O)N(Cc4ccccc4)C(=O)C3N2n2cnnc2)c2ccccc21 (stereo not given),-0.179,-1.49,0.0796,0.416,-0.568,-0.0721,-0.0626,-0.305,0.463,1.09
CC(C)C(O)C1C=CC2C(=O)N(C)C(=O)C2N1Nc1ccccc1 (stereo not given),0.0819,0.247,0.163,0.774,-0.473,0.175,0.679,1.66,2.27,1.25
CC(C)NC(=O)[C@@]1(C)c2ccccc2C(=O)N(C(C)C)[C@H]1c1ccc(CO)cc1,-0.609,-0.593,-3.05,-0.614,-0.0732,-0.296,-0.154,-0.435,-1.97,-0.43
CO[C@H]1O[C@H](CO)[C@@H](OC(=O)c2ccc(Br)cc2)[C@@H]2OC(=O)[C@@H](Cc3ccc4ccccc4c3)C/C=C/C[C@H](Cc3ccc4ccccc4c3)C(=O)O[C@@H]12,0.872,-1.13,-0.255,1.29,-0.145,-0.0894,-0.16,-0.241,1.22,0.528
CN(C)CCCCNC(=O)[C@H]1C[C@H]2C(=O)N3CCC[C@H]3C(=O)N2[C@H]1c1ccc(O)cc1,-1.11,0.939,-0.148,-0.969,-0.949,-0.45,-0.401,0.39,-0.206,-1.01
CC(C)(C)OC(=O)CC[C@@]1(C(=O)O)N=C(c2ccc(OCCCO)cc2)O[C@@H]1c1ccccc1CN=[N+]=[N-],1.31,-2.21,-0.677,1.33,1.09,0.145,0.218,-0.1,1.24,2.78
NC(N)=NCc1cn(CCc2c[nH]c3ccccc23)nn1,0.712,-1.66,1.23,-0.732,-1,-0.114,0.0141,-0.158,0.615,0.755
O=C1O[C@@H](c2ccccc2)[C@@H](c2ccccc2)N2[C@@H](c3ccc(O)cc3)[C@]3(C(=O)Nc4ccc(C#CC5=CCCCC5)cc43)[C@@H](C(=O)N3CCN(c4ncccn4)CC3)[C@H]12,1.17,-1.9,0.333,1.19,-0.581,-0.0459,0.0756,-0.14,0.951,0.862
Cc1ccc(S[C@]2(C(=O)NCc3ccccc3)CC(=O)N(C(C)C)[C@@H]2c2ccc(CO)cc2I)cc1,1.34,-1.52,-1.26,0.436,0.475,-0.243,-0.229,0.962,0.877,-0.613

SMILES,composite z-score [1],z-score [2],composite z-score [3],composite z-score [4],composite z-score [5],composite z-score [6],composite z-score [7],composite z-score [8],composite z-score [9],composite z-score [10]
C=C(/C=C/CNS(=O)(=O)c1ccc(C)cc1)[C@H](O)[C@H]1CCCN1S(=O)(=O)c1ccccc1[N+](=O)[O-],-0.197,-2.48,0.77,-0.115,-0.795,-0.119,-0.138,-0.272,0.581,0.616
COc1ccc([Si](C)(C)[C@H]2[C@H](CCO)O[C@@]3(C(=O)N(Cc4cccc(N5CCCCC5=O)c4)c4ccccc43)[C@@H]2C)cc1,1.25,-5.07,1,0.557,0.388,-0.0919,0.149,0.304,0.753,1.22
CC(C)N1CC=CC23O[C@@H]4C=CCOC(=O)[C@@H]4[C@H]2C(=O)N(C(C)CO)[C@@H]3C1=O (stereo not given in full),-0.913,0.187,-1.76,-0.0212,-0.123,-0.196,0.0278,0.141,-0.606,-0.127
CCOC(=O)[C@H]1C/C=C/C[C@H](C(=O)OCC)C(=O)O[C@H]2[C@@H](OC)O[C@H](CO)[C@@H](OC(=O)CCc3ccccc3)[C@@H]2OC1=O,-0.431,-1.85,-1.59,-0.381,0.367,-0.184,-0.0937,1.47,0.162,-0.187
C=CC[C@@]1(C(=O)O)N=C(c2ccc(OCCCO)cc2)O[C@@H]1c1ccccc1,1.35,0.0165,-1.5,-0.815,-1.41,0.499,0.265,2.02,4.53,2.51
Cc1ccc(F)cc1S(=O)(=O)N[C@@H]1CCN(Cc2ccc(OC(C)C)cc2)C1,-1.22,-3.58,0.2,-0.892,-1.14,-0.103,-0.153,0.0771,0.224,-0.688
CC(CO)N1C(=O)[C@@H]2C3C(=O)OCCC/C=C\[C@H]3OC23C=CCN(Cn2nnc4ccccc42)C(=O)[C@@H]13 (stereo not given in full),-1.01,-0.456,-0.214,-0.45,-0.205,-0.152,-0.0553,-0.196,-0.718,-0.559
C=C(/C(=C/C[C@@H](OC(=O)c1ccncc1)c1ccccc1OCCO)c1cc(C(=O)OC)ccc1OC)C(C)C,1.36,-2,0.788,0.455,-0.366,-0.012,0.3,-0.025,0.568,0.255
CC(C)C(CO)N1C(=O)[C@]2(C)C3C(=O)OCCC/C=C\[C@H]3OC23C=CCN(c2ccc(Cl)cc2)C(=O)[C@@H]13 (stereo not given in full),0.964,0.344,-1.03,-0.224,-0.193,-0.131,-0.138,0.563,-0.0952,-0.28
CCOC(=O)C1=CC[C@@H](c2cc(Cl)ccc2Cl)N(S(=O)(=O)c2ccc(C)cc2)[C@H]1c1ccc(OC)cc1,-0.157,-2.23,-0.658,0.379,0.379,0.374,0.898,-0.412,0.417,-0.369
[N-]=[N+]=NCc1ccccc1C[C@@]1(C(=O)N2CCCCC2)N=C(c2ccc(OCCCO)cc2)O[C@@H]1c1ccccc1N=[N+]=[N-],1.37,-1.04,-0.0573,1.43,0.795,-0.392,-0.284,-0.919,0.209,0.809
CC(C)OC(=O)CC(=O)CC(O)c1cccc(C#N)c1 (stereo not given),1.32,-0.664,-0.0472,0.552,0.252,-0.0944,-0.16,-0.0956,1.39,0.684
COc1ccc(C(O)C2C=CC3C(=O)N(c4ccccc4)C(=O)C3N2Nc2ccc(C#N)cc2)c2ccccc12 (stereo not given),0.596,-0.46,-0.199,2.63,1.07,0.0388,-0.0709,1.45,1.83,1.68
COCCCNC(=O)[C@]1(Cc2ccccc2N=[N+]=[N-])N=C(c2ccc(OCCCO)cc2)O[C@@H]1c1ccccc1N=[N+]=[N-],1.43,-3.31,-0.282,1.72,0.785,0.14,0.0556,-0.312,-0.0819,0.955
C[N+](C)(C)CCCC[C@@H]1NC(=O)[C@@H]2C[C@H](C(=O)O)[C@H](c3ccc(O)cc3)N2C1=O,-3.49,0.964,-0.566,-0.0386,0.305,-0.197,-0.141,-0.359,0.136,0.0213
CCCCN1CC=CC23O[C@@H]4C=CCOC(=O)[C@@H]4[C@H]2C(=O)N(CCCO)[C@@H]3C1=O (stereo not given in full),0.409,-0.352,-0.997,-0.125,0.423,-0.202,-0.138,-0.168,-0.363,-1.34
CC(C)C(O)C1C=CC2C(=O)N(C)C(=O)C2N1N(c1ccccc1)c1ccccc1 (stereo not given),-0.192,0.865,0.0172,0.107,0.368,-0.0165,0.14,0.603,0.251,0.218
